“And” between values parts separate entries of the source, which are not always exact repeats. Equal entries are not always repeated. Compounds without any hit were thinned out: in the full panel of roughly 83,000, 20% have a hit.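 96-well plates, one dose, 48 hours. Percent growth reported; active if below 10.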 Unmarked numbers belong to inactive results. The source made the active and inactive calls.

The source of these data is PubChem BioAssay (NCI).

Common to all, as to assay: NCI-60 one-dose screen, 48 h (100 = growth as untreated, 0 = no growth, -100 = all killed)
Conditions in all cases: 10 µM unless noted

In test [1] the test system is HCT-15 colon.
The subject of test [2] is HT29 colon.
Test [3] has as its system SNB-75 CNS.
Test [4] deals with SNB-19 CNS.
Test [5] deals with U251 CNS.
The subject of test [6] is PC-3 prostate.
Test [7] deals with SK-MEL-5 melanoma.
Test [8] relates to UACC-62 melanoma.
Test [9] relates to LOX IMVI melanoma.
The test system of test [10] is SK-MEL-28 melanoma.

In the case of `Cn1cc(-c2cc3nc(-c4cn(C)c5ncccc45)cc(N)n3n2)c2cc(F)ccc21`, the growth is 69% in test [1]; 6.68% (active) in test [2]; 52.9% in [3]; 8.57% (active) in test [4]; -41.8% (active) in test [5]; 32.5% in test [6]. The growth in test [7] is 78.2%; in test [8] it was 80.3%; in test [9] it was 44.4%; in test [10], 92.8%.

On to `COc1ccc(/C=C/c2nc3ccccc3n3c(-c4cccc([N+](=O)[O-])c4)nnc23)cc1`, for which the growth was -80.7% (active) in [1]; -59.5% (active) in test [2]; -2.16% (active) in test [3]; 15% in test [4]; -64.5% (active) in test [5]; 5.23% (active) in test [6]. The growth is -95.4% (active) in [7], -83.1% (active) in test [8], -77.3% (active) in test [9] and -47.1% (active) in test [10].

For `COc1ccc2[nH]cc(-c3cc(N)n4nc(-c5c[nH]c6ccccc56)cc4n3)c2c1`, the growth in test [1] was -79.2% (active); in test [2], -63.8% (active); in [3] it was 82.1%; in test [4] it was 13.9%; in test [5], -68.2% (active); in [6] it was 10.9%. Further, the growth in test [7] was -93.2% (active); in [8] it was -81% (active); in [9], -85.8% (active); in [10], -99% (active).

As to `CCOC(=O)/C(F)=C/C1CC1C(c1ccccc1)c1ccccc1` (stereo not drawn), the growth in test [1] was 67%; in [2] it was 80.6%; in test [3] it was 90.4%; in test [5] it was 109%; in test [6], 78.8%; in [7], 88.9%. The growth in [8] is 65.1%; in test [9], 84.9%; in [10], 103%.

In the case of `CC[C@]12C=CCN3CC[C@]4(C(=C(C(=O)OC)C1)Nc1cc(OC)c([C@@H]5[C@H]6O[C@H]6[C@@]6(CC)CC(C(=O)OC)=C7Nc8cc(OC)ccc8[C@@]78CCN5[C@@H]68)cc14)[C@@H]32`, the growth is 24.8% in test [1]; 58.9% in test [2]; 50% in test [3]; 58.2% in [4]; 48.4% in [5]; 18.7% in test [6]. Further, the growth in test [7] is 27.9%; in test [8] it was 42.9%; in [9], 15.5%; in [10] it was 82.5%.

Turning to `C=CC(=O)Nc1ccc(C(=O)/C=C/c2ccc(N(C)C)cc2)c(O)c1`, the growth is -17.2% (active) in [1]; -37.7% (active) in test [2]; 28.1% in [3]; 28.2% in test [4]; -56.4% (active) in test [5]; 34.4% in test [6]. For the same compound, the growth in test [7] is 2.1% (active); in [8], -25.3% (active); in [9] it was -60.3% (active); in test [10], -6.18% (active).

For `O=C(N=Nc1c(O)[nH]c2ccc(Cl)cc12)c1ccc2nc(-c3ccc(Cl)cc3)[nH]c2c1`, the growth in test [1] was 78.6%; in [2], 16.9%; in [3], -21.3% (active); in [4] it was -52.2% (active); in test [5], -88.3% (active); in test [6], 28.1%. Moreover, the growth in test [7] was 66.8%; in [8] it was -59% (active); in [9] it was -100% (active); in [10], -79.3% (active).

Turning to `CCCCCCCCc1ccc(C(=O)Nc2ccc(C)c(OP(=O)(O)O)c2)cc1`, the growth in test [1] is 95.5%; in test [2], 106%; in test [3], 89.8%; in test [4] it was 91%; in [5], 92%; in [6], 91.3%. The growth in test [7] was 103%; in [8], 90.6%; in [9], 92.9%; in test [10] it was 116%.

As for `COC(=O)c1ccc(-c2c(-c3ccccc3)c(F)c3oc(C(=O)OC)c(N)c3c2-c2ccccc2)cc1`, the growth in [1] was 77%; in test [2], 102%; in test [3], 95.7%; in test [4], 80.2%; in test [5], 82.2%; in test [6] it was 92.1%. Besides, the growth is 99.4% in test [7], 82.8% in test [8], 81.6% in test [9] and 98.9% in test [10].

Consider `Cc1cc(Cl)ccc1NC(=O)Nc1ccc(-c2ccc3c(c2)NC(=O)/C3=C\c2ccc[nH]2)cc1`, for which the growth is 92.6% in test [1]; 109% in [2]; 99.4% in test [3]; 94.5% in test [4]; 103% in test [5]; 104% in test [6]. Besides, the growth in test [7] was 106%; in test [8] it was 98.5%; in [9], 101%; in test [10] it was 114%.

For the compound `CC(=O)Nc1cccc(-n2c(COc3ccc(Br)cc3)nc3ccccc32)c1`, the growth in [1] is 88.7% and 107%; in [2], 123% and 115%; in test [3], 89% and 94.7%; in test [4] it was 96.9% and 98.7%; in [5], 94.9% and 113%; in [6], 72.8% and 103%. The growth is 90.3% and 103% in test [7]; 71.9% and 91.9% in test [8]; 91.8% and 104% in test [9]; 101% and 106% in [10].

Take `CCN1C(=O)N(CC)C2NNC(Sc3c(C(=O)O)c4ccccc4n(CCC(C)C)c3=O)=NC21` (stereo not drawn): the growth in [1] is 2.84% (active); in test [2], -30% (active); in test [3], 26.1%; in [5], 2.04% (active); in [6] it was 26.1%; in [7], 3.73% (active). Besides, the growth in [8] is 17.9%; in test [9], -41.7% (active); in test [10], 45.5%.

Take `Nc1nn2c(-c3cc4cc(Br)ccc4oc3=O)ccnc2c1N=Nc1ccccc1`: the growth in test [1] is 53.4%; in test [2], 22.4%; in [3] it was -59.8% (active); in test [4], -54.5% (active); in test [5] it was -11.2% (active); in [6], 14.4%. Also, the growth in test [7] was -20.8% (active); in test [8] it was 31.6%; in test [9] it was 18%; in test [10] it was 52.5%.

As for `COc1cc(/C=C/C(=O)c2cnn(-c3cc(=O)[nH]c4ccc(C)cc34)c2C)cc(OC)c1OC`, the growth in [1] is -38.7% (active); in [2], -67.3% (active); in [3], 45.1%; in [4] it was 18.7%; in test [5], -85% (active); in test [6], 5.99% (active). Also, the growth is -95.2% (active) in [7], -71.9% (active) in test [8], -92% (active) in [9] and -77.2% (active) in [10].

For the compound `Cc1ccc(-c2cc(C(=O)N=Nc3c(O)[nH]c4ccc(F)cc34)c3ccccc3n2)cc1`, the growth was 7.85% (active) in test [1]; 36.3% in test [2]; 56.7% in [3]; 41.9% in test [4]; -30.9% (active) in [5]; 77.6% in test [6]. In addition, the growth was 59.2% in [7], 59.9% in test [8], 1.93% (active) in test [9] and 14.5% in [10].

With `O=C(CSc1nnc(-c2ccc(-c3nc4ccccc4[nH]3)cc2)o1)Nc1ccc(Br)cc1`, the growth in [1] was 17.5%; in test [2], 22.6%; in test [3] it was 63.3%; in [4], -46.2% (active); in [5] it was -81.6% (active); in test [6], 12.4%. In addition, the growth was 21.6% in test [7], 30.5% in test [8], -85.5% (active) in test [9] and -63.6% (active) in test [10].

For the compound `O=c1ccc(Cn2c(C(F)(F)F)cc3c(Cl)ncnc32)c[nH]1`, the growth in [1] was 0.0667% (active); in [2], 78.1%; in test [3], 13.1%; in test [4] it was 47.4%; in test [5], 98.5%; in test [6], 78.4%. In addition, the growth in test [7] is 6.31% (active); in [8], 19.3%; in test [9], -61.8% (active); in test [10], 40.8%.

As for `O=C(Nc1ccc(S(=O)(=O)N2CCCCC2)cc1)C(Cl)Cl`, the growth in test [1] was 103%; in test [2] it was 109%; in [3], 103%; in test [4], 93.7%; in test [5], 98%; in test [6], 107%. For the same compound, the growth in test [7] was 105%; in test [8] it was 106%; in [9], 100%; in test [10], 130%.

For `COc1cccc(NC(=O)c2ccc(NC(=O)CCl)s2)c1`, the growth was -29.7% (active) in test [1]; -7.55% (active) in test [2]; 74.6% in test [3]; 73.8% in test [4]; -39.9% (active) in test [5]; -12.4% (active) in test [6]. Besides, the growth in test [7] is 32.1%; in [8] it was -19.4% (active); in [9], -94.9% (active); in test [10], 51%.

Regarding `O=C(Nc1ccc(F)cc1)Nc1nc2ccc([N+](=O)[O-])cc2s1`, the growth in test [1] is 6.88% (active); in test [2], 4.5% (active); in test [3], -16.6% (active); in [4] it was 15.1%; in test [5], 6.53% (active); in test [6], 18.4%. Further, the growth in [7] was -84% (active); in test [8], -5.55% (active); in test [9], 12.5%; in test [10], 7.31% (active).

With `COc1ccc(-c2cc(C(=O)N=Nc3c(O)[nH]c4ccc(Cl)cc34)c3ccccc3n2)cc1OC`, the growth is 101% in [1]; 117% in test [2]; 118% in [3]; 97.1% in test [4]; 100% in test [5]; 103% in test [6]. Further, the growth in test [7] was 111%; in [8] it was 89.8%; in [9], 90.9%; in [10] it was 110%.

Consider `COc1cc(CNC(=O)C[C@H](C)CCC=C(C)C)ccc1OCc1cn(-c2cccc(C(F)(F)F)c2)nn1`, for which the growth in [1] was 56.8%; in [2], 96.6%; in test [3], 65.2%; in test [4], 97.2%; in [5], 51%; in test [6] it was 82.5%. For the same compound, the growth in test [7] is 78.8%; in test [8], 72.1%; in test [9], 80.7%; in [10] it was 91.6%.

With `O=C1Nc2ccccc2/C1=C/C(=O)c1cc2ccccc2oc1=O`, the growth in [1] was 30.3%; in test [2], 110%; in test [3] it was 126%; in test [4] it was 101%; in test [5], 107%; in [6] it was 95.1%. The growth is 99.9% in test [7], 88.9% in test [8], 91% in test [9] and 36.7% in test [10].

For `Cc1ccc(N=Nc2c(N)nn3c(-c4cc5cc(Br)ccc5oc4=O)ccnc23)cc1`, the growth in [1] was 79.2%; in [2] it was 65%; in test [3], 61.3%; in test [4], -13% (active); in test [5] it was 13%; in [6] it was 88.3%. The growth is 50.8% in test [7], 99.5% in test [8], 51.8% in test [9] and 110% in [10].

On to `COc1ccc(NC(=O)CSc2nnc(-c3ccc(-c4nc5ccccc5[nH]4)cc3)o2)cc1`, for which the growth in test [1] is 18.2%; in test [2], 18%; in test [3], 63.4%; in test [4], -5.58% (active); in test [5], -68.2% (active); in test [6], 25.1%. The growth in test [7] is 14%; in test [8] it was 17.8%; in [9], -63.9% (active); in [10], -72.3% (active).

As for `S=C(NCCc1ccccc1)Nc1ccc(OCc2nc3ccc(Cl)cc3[nH]2)cc1`, the growth in test [1] was 4.3% (active); in [2] it was 32.2%; in test [3], 33.4%; in test [4], 46.7%; in test [5], 16%; in test [6], 39.8%. Moreover, the growth in test [7] was 40.8%; in [8], 34.5%; in test [9] it was -46.3% (active); in test [10], 48%.
